# Test results as given in the supplement of paper PMC10105736.
# Values without a mark were called inactive.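 Rule for the calls: active = MAPPIT score above the 99th percentile of random reference set scores in the same batch; inactive = at or below it.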
# Tests used:
# Test in all cases: MAPPIT interaction score (arbitrary units); higher = stronger binary interaction signal, active = hit call of the paper
# CG13901 = conditions: MAPPIT configuration: N-N; pair source set: Finley_Y2H
# CG5862 = conditions: MAPPIT configuration: N-N; pair source set: Curagen_high_conf
# RpLP1 = conditions: MAPPIT configuration: N-N; pair source set: Curagen_low_conf
# CG1416 = conditions: MAPPIT configuration: N-N; pair source set: DPIM
# CG14535 = conditions: MAPPIT configuration: N-N; pair source set: screen_2
# CG15126 = conditions: MAPPIT configuration: N-N; pair source set: Curagen_high_conf
# Slob = conditions: MAPPIT configuration: N-N; pair source set: Curagen_high_conf
# CG13965 = conditions: MAPPIT configuration: N-C; pair source set: screen_4
# CG14563 = conditions: pair source set: RRS
# CG17162 = conditions: MAPPIT configuration: N-C; pair source set: screen_3
# Dlc90F = conditions: MAPPIT configuration: N-N; pair source set: Lit-BS-16
# CG14282 = conditions: MAPPIT configuration: N-C; pair source set: RRS
# 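Note: HEK293T cells with Epo stimulation, STAT-responsive firefly luciferase reporter, fold induction versus unstimulated cells divided by the larger fold induction of two negative controls lacking either bait or prey.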
binder,measurement,setting,value
Ufl1 (protein) MGSDWDEIKRLAADFQKAQLTSTLQKLSERNCVEIVTLLLEKQMLEVVFTNDGKEYITPDHLEREIQDELYVNGGRANLVEVSKTLNVDLSRIELLAERISAENQSVHLVLGQLIDEDYISHIAQEINEKLVQRGEVSISELASQFDLPSDFLQHDVVEKHLGKIIKGRQDASNPRVFFTQAYIQRCKAKIRGALAAITRPINVAVILQKIGVQEKIFYSLLDEIAPAGQVTSKQANSQYVPHIYAKTQADWVNSFYKQNSFLEYDAIQKLGISDAKSYIRKQFPNEEFLYLKRVALGARLVELTVVTALNECSATKQYLDLTTILPSNLSEEDIEEVFSTIMAQKHSNPSNFVYLDGIVFSQPYLAQLVQPCQALAESQAKAAIDGGVYQQYIVEKTLAQKGNVSTQELEDEGKVDKRDERRKKASSGKAGGGAQGRETKTKSTKKHQRGKAAAQFDSDDEDDAQQGSRGGGGASKKAVKPLELVKTADIVKLITASLEEEGLEHLSKSIASLYTNQFNQTALARAQELFEATPQTNRRQTHAAIQDRINTLLIDIRLYEKGLKLFPQDTQTQLVKYLLKSLGNEICNELSLYVASECNLTVKNTNLNVDQRNKLAQECEAQYRAALLEQNKALNKSIDDFELATETVLKTCSMIIKKVDKKKDRLLIADHKKKLQKQLLECNEPALLLHLAALILFTTITGSILHASGKFVSAILQHIRGSLNEDQNALLLRYHDLVLQVLQAIPDSNESKLANEHLQTMQNQVVELAQNFSRASISKAD,MAPPIT interaction score,CG13901,1.55
same,MAPPIT interaction score,CG5862,-0.395
same,MAPPIT interaction score,RpLP1,-0.273
M6 (protein) MSKVKNLLAKMLQRFGKNSSQADSQRYDSLEEIAQNQANERMLRATQVGLEEHLVICLETEAGSFYWHSQ,MAPPIT interaction score,CG1416,-0.155
Deaf1 (protein) MEQVDSSTELHLNRKDLAALAEDVVKEEVILESSSHHHHHHHHQLDTKVRMVTSSSNDNSGSGGASGGTSGAGGGNGGGGVVSVPVSLPIGSMITGTTFNVITPDQLPPHFKPMLCVDNNGYLSGSTVSMGNDLKTIVIQQQQTQPGGGGGGANNAGTNTTATNTIGLNHDGSGSNNSHDSLATLEHAAGGASGVGGGGGGTGGGSSGWSENPSTQHNEVFQIRCKTTCAELYRSKLGSGGRGRCVKYKDKWHTPSEFEHVCGRGSSKDWKRSIKYGGKSLQSLIDEGTLTPHATNCSCTVCCDDEAGESASGPVRLFTPYKRRKRNQTDLDMESGPKRKRNTHHSNNNNSNTNNNNTSGSGANNCVDVTAAVAAATASVVDENNMFLSEENITSKDEPWAALNDSLDTSTELVDQSQMGNTYERETFVVNINDGSSIAVLDTSQSMKNIEHVYCTMVKATNDFKRMLNDMKQSFERRIEVLQKERDAAVSAMRVQVHADIDDPNISGSLHGNEIISAKKCANCNREALAECSLCRKTPYCSEFCQRKDWNAHQVECTRNPQTTTQQVMLLIDDQS,MAPPIT interaction score,CG14535,0.95
Fem-1 (protein) MHAELYRTRKRWYESAWPGAGFWRGANDTLPVTNYITYPANFDQPDGQSLTPLTMAAMMGNVKFVKTLLSHYDVDLDRECNVIYDGMVVYGATALWVAAGMGHLQIVKMLVQAGAAINHNTKAQSSPLRAACYEGRLDIVEFLIDNGADVNATNLFNNNTLMIAAYKGHHLVVKTLLQNGSRANDQALCGATALHYAAESGHLDVVVALLDHGATLKKNELGITPALQAAERLHEDVLEAFIERPELMSLEEQITALELLGATYANDKIKYDVNKAYGYLLRAMQLRYSNPRGVIRKRVQPTVPAYDNWLETENLPELYAIKLNHHSIHMESLAIRERILGRNNPELPQAIIYRGAVMADQGRFYQCQVLWNYAIDLRMRNNVSVDRDLLRFAQLFAQILRVENHNLTLDHVLPVLAKCQQEIENNKFKIKEAKPNACPSLWQDQNNQNCITALYLIKIVTHLARRKKDQNIDEEHIQQLFLVVRKFIQNDTRLQDGQTLLHIAVNGVMPVDEFYTNEMCRFPCYATALVLVHCGASVVAVDSDRNTPLHILVTKVNTTQDRQAEMARILELFVEAGAHLDAVNAAGQTAATACKLPILANRLHAHQNAHTSLKCLAARSIATNRLNFKGLIPTQLEAFIQMHSVRKVLP,MAPPIT interaction score,CG15126,2.87 (active)
same,MAPPIT interaction score,Slob,0.0788
RpLP2 (protein) MRYVAAYLLAVLGGKDSPANSDLEKILSSVGVEVDAERLTKVIKELAGKSIDDLIKEGREKLSSMPVGGGGAVAAADAAPAAAAGGDKKEAKKEEKKEESESEDDDMGFALFE,MAPPIT interaction score,CG13965,2.1
Mettl2 (protein) MLTTSSSTMLGKYGWQILRRLASKSWEHTRQRKKPSGAGSRVLTDAREVFEFNAWDHVQWDEEQELAAKAAVAKNSTSKMEAEQKERFQTDAPKFWDSFYGIHDNRFFKDRHWLFTEFPELAPLAADSAVLQPRSIFELGCGVGNTILPLLQYSSEPQLKVFGCDFSARAIEILRSQRQFDEKRCEVFVMDATLDHWQVPFEENSQDIIVMIFVLSAIEPKKMQRVLDNCYRYLRPGGLLLFRDYGRYDLAQLRFKSGKCMEDNFYVRGDGTMVYFFTEEELRGMMTQAGLQEEQLIVDRRLQVNRCRGLKMYRVWIQTKFRKPL,MAPPIT interaction score,CG14563; MAPPIT configuration: N-C,0.238
same,MAPPIT interaction score,CG14563; MAPPIT configuration: N-N,-0.0268
same,MAPPIT interaction score,CG17162,1.73
same,MAPPIT interaction score,Dlc90F,0.581
Fkbp12 (protein) MGVQVVPIAPGDGSTYPKNGQKVTVHYTGTLDDGTKFDSSRDRNKPFKFTIGKGEVIRGWDEGVAQLSVGQRAKLICSPDYAYGSRGHPGVIPPNSTLTFDVELLKVE,MAPPIT interaction score,CG14282,-0.281
